Test results reported in PubChem BioAssay (NCI).
The panel holds about 83,000 compounds, 20% with a hit somewhere; the sample as a whole holds those more often.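 Values shown are percent growth following 48 h exposure of cells in 96-well plates to a single concentration of compound; below 10 was considered active.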 The source made the active and inactive calls.

Test system: UACC-62 melanoma
Experiment: NCI-60 one-dose screen, 48 h (100 = growth as untreated, 0 = no growth, -100 = all killed)
Settings: 10 µM unless noted

SMILES | growth
CCCCCCCC[C@@H]1N[C@@H](C(=O)OC)Cc2c1[nH]c1ccccc21 | 69.1% (inactive)
COC(=O)c1cc(N=C2NC(=O)/C(=C/C=C/c3ccccc3)S2)ccc1O | 33.6% (inactive)
CSc1nnc(-c2cc3c([nH]c4ccccc43)c(-c3cccc(O)c3)n2)n1-c1ccccc1 | 42.3% (inactive)
Cc1ccc(-c2nc([P+](c3ccccc3)(c3ccccc3)c3ccccc3)c(S(=O)(=O)c3ccc(C)cc3)o2)cc1 | 26.1% (inactive)
O=S(=O)(NCCNc1nccc(-c2c(-c3ccc(F)c(O)c3)nc3occn23)n1)c1ccc(Cl)cc1 | 23.9% (inactive)
COc1ccc2c(c1)c(-c1nc(-c3c[nH]c4ccncc34)cs1)cn2C | -75.8% (active)
CC(C)c1ccc(C(=O)Nc2nc3ccc(O)c(CN(C)C)c3s2)cc1 | 66% (inactive)
O=C1Nc2ccccc2/C1=C/c1nc2ccccc2c(=O)[nH]1 | 96.1% (inactive)
O=C(c1ccccc1)c1ccc(C2CCCCC2)cc1 | 86.8% (inactive)
C=CC(=O)N1CCN(c2cccc(Oc3nccc(Nc4nnc(-c5ccc(Br)cc5)s4)n3)c2)CC1 | 37% (inactive)
O=C1C(Cl)=C(Nc2ccc(S(=O)(=O)N3CCOCC3)cc2)C(=O)c2ccccc21 | 29.7% (inactive)
CCOC(=O)C1=C(C)NC(=O)NC1c1c(Cl)n(CCCl)c2ccccc12 (stereo not given) | 85.4% (inactive)
CCCC/C=C/[C@@H]1C[C@H]1CCO | 92.4% (inactive)
C=C(CBr)[C@@H]1CC[C@]2(C(=O)O)CC[C@]3(C)[C@H](CC[C@@H]4[C@@]5(C)CCC(=O)C(C)(C)[C@@H]5CC[C@]43C)[C@@H]12 | 69% (inactive)
CC/C=C\C[C@H](O)C/C=C1/C(=O)C=C[C@@H]1C/C=C\CCCC(=O)N(C)C | -31.6% (active)
CNC(=O)c1[nH]cc(-c2ccc(OC)cc2)c1-c1cc(OC)c2c(c1OC)OCO2 | 90% (inactive)
O=C(/C=C/c1cccs1)Nc1ncc(Cc2ccccc2F)s1 | 16.8% (inactive)
CCCn1cc2c(=O)nc3sc(Cc4ccccc4)c(C)n3c2n1 | 95% (inactive)
CCC(C)N(CCNc1cc(OC)cc2cccnc12)CC(C)C (stereo not given) | 88.9% (inactive)
C1CCC([PH+](C2CCCCC2)C2CCCCC2[PH+](C2CCCCC2)C2CCCCC2)CC1.[Au].[CH-]1CCCCC1C1CCCC[N-]1 (stereo not given) | -79.7% (active)

SMILES | growth
O=C1/C(=C/c2ccccc2Br)COc2ccc(O)cc21 | 66.4% (inactive)
O=C(Nc1ccccc1O)c1ccc(CNC(=O)c2sccc2Nc2ccnc(C(F)(F)F)c2)cc1 | 27.7% (inactive)
N#Cc1c(-c2ccc(Cl)cc2)nc(NN2C(=O)c3ccccc3C2=O)nc1N1CCOCC1 | 101% (inactive)
O=C(OC(CO)C(=O)NC12CC3CC(CC(C3)C1)C2)c1ccc(Cl)cc1 (stereo not given) | 96.6% (inactive)
COc1ccc(/C=N/C2=C(C#N)C(c3ccccc3)c3ccc4ccccc4c3O2)cc1 (stereo not given) | 15.8% (inactive)
CC(C)c1ccc(C(=O)Nc2sc3c(c2C(N)=O)CCC(=O)C3)cc1 | -35.7% (active)
N=C(N)c1ccc(-c2ccc(-c3ccc(Cl)cc3Cl)s2)cc1 | 74.8% (inactive)
O=C(/C=C/c1cccc(Cl)c1)c1ccc(Nc2nc(Nc3ccc(F)cc3)nc(Nc3ccc(Cl)cc3)n2)cc1 | 108% (inactive)
COc1c(B(O)O)cccc1-c1nc2c(F)cc3[nH]ncc3c2c2c1CCCC2 | 2.47% (active)
N#Cc1ccc(O)c(C2=NCC(c3ccccc3)O2)c1 (stereo not given) | 37.8% (inactive)
COC(=O)c1nc(-c2ccccc2)oc1S(=O)(=O)Cc1ccccc1 | 91.1% (inactive)
OCCn1cc(-c2nc(-c3c[nH]c4ncccc34)cs2)c2cc(F)ccc21 | 63.3% (inactive)
O=[N+]([O-])c1cccc(-c2nc3cc4nc5ccccc5[nH]c4cc3n2)c1 | 97.5% (inactive)
CN(C)c1ccc(C(=O)OCCCCCCl)cc1 | 94.5% (inactive)
CC(C)COc1nc2c(c(=O)n(C)c(=O)n2C)n1C | 93.8% (inactive)
Nc1nc(-c2ccc(Cl)cc2)nc2c1sc(=S)n2-c1ccccc1 | 46.9% (inactive)
Cc1ccc(NC(=O)c2sc3nc(C)c(Br)c(C)c3c2N)cc1 | 67.2% (inactive)
Cc1cc(N2CCCCC2)cc(C)c1-c1csc(NC(=O)c2ccncc2)n1 | 45.1% (inactive)
CCN1C(=S)N(c2ccccc2)C2C1NN=c1s/c(=C3\C(=O)N(C(C)C)c4ccccc43)c(=O)n12 (stereo not given) | 83.5% (inactive)
O=C(N(c1ccccc1)c1ccccc1)n1cc(I)c2nc(Cl)nc(Cl)c21 | 37.2% (inactive)

Test system: LOX IMVI melanoma
Experiment: as above
Settings: 10 µM unless noted

SMILES | growth
CCCCCCCC[C@@H]1N[C@@H](C(=O)OC)Cc2c1[nH]c1ccccc21 | 93.1% (inactive)
COC(=O)c1cc(N=C2NC(=O)/C(=C/C=C/c3ccccc3)S2)ccc1O | 40.1% (inactive)
CSc1nnc(-c2cc3c([nH]c4ccccc43)c(-c3cccc(O)c3)n2)n1-c1ccccc1 | 33.1% (inactive)
Cc1ccc(-c2nc([P+](c3ccccc3)(c3ccccc3)c3ccccc3)c(S(=O)(=O)c3ccc(C)cc3)o2)cc1 | -31.7% (active)
O=S(=O)(NCCNc1nccc(-c2c(-c3ccc(F)c(O)c3)nc3occn23)n1)c1ccc(Cl)cc1 | 45.5% (inactive)
CC(C)c1ccc(C(=O)Nc2nc3ccc(O)c(CN(C)C)c3s2)cc1 | 28.1% (inactive)
O=C1Nc2ccccc2/C1=C/c1nc2ccccc2c(=O)[nH]1 | 82.1% (inactive)
C=CC(=O)N1CCN(c2cccc(Oc3nccc(Nc4nnc(-c5ccc(Br)cc5)s4)n3)c2)CC1 | 59% (inactive)
O=C1C(Cl)=C(Nc2ccc(S(=O)(=O)N3CCOCC3)cc2)C(=O)c2ccccc21 | 35.3% (inactive)
CCOC(=O)C1=C(C)NC(=O)NC1c1c(Cl)n(CCCl)c2ccccc12 (stereo not given) | 92.6% (inactive)
C=C(CBr)[C@@H]1CC[C@]2(C(=O)O)CC[C@]3(C)[C@H](CC[C@@H]4[C@@]5(C)CCC(=O)C(C)(C)[C@@H]5CC[C@]43C)[C@@H]12 | 75.4% (inactive)
CC/C=C\C[C@H](O)C/C=C1/C(=O)C=C[C@@H]1C/C=C\CCCC(=O)N(C)C | -84.3% (active)
O=C(/C=C/c1cccs1)Nc1ncc(Cc2ccccc2F)s1 | 20.4% (inactive)
CCCn1cc2c(=O)nc3sc(Cc4ccccc4)c(C)n3c2n1 | 94% (inactive)
CCC(C)N(CCNc1cc(OC)cc2cccnc12)CC(C)C (stereo not given) | 76.9% (inactive)
C1CCC([PH+](C2CCCCC2)C2CCCCC2[PH+](C2CCCCC2)C2CCCCC2)CC1.[Au].[CH-]1CCCCC1C1CCCC[N-]1 (stereo not given) | -96.5% (active)
O=C1/C(=C/c2ccccc2Br)COc2ccc(O)cc21 | 18.8% (inactive)
O=C(Nc1ccccc1O)c1ccc(CNC(=O)c2sccc2Nc2ccnc(C(F)(F)F)c2)cc1 | 53.6% (inactive)

SMILES | growth
N#Cc1c(-c2ccc(Cl)cc2)nc(NN2C(=O)c3ccccc3C2=O)nc1N1CCOCC1 | 102% (inactive)
COc1ccc(/C=N/C2=C(C#N)C(c3ccccc3)c3ccc4ccccc4c3O2)cc1 (stereo not given) | 29.5% (inactive)
CC(C)c1ccc(C(=O)Nc2sc3c(c2C(N)=O)CCC(=O)C3)cc1 | 4.43% (active)
N=C(N)c1ccc(-c2ccc(-c3ccc(Cl)cc3Cl)s2)cc1 | -89.3% (active)
O=C(/C=C/c1cccc(Cl)c1)c1ccc(Nc2nc(Nc3ccc(F)cc3)nc(Nc3ccc(Cl)cc3)n2)cc1 | 104% (inactive)
COc1c(B(O)O)cccc1-c1nc2c(F)cc3[nH]ncc3c2c2c1CCCC2 | -35.2% (active)
N#Cc1ccc(O)c(C2=NCC(c3ccccc3)O2)c1 (stereo not given) | 25.9% (inactive)
COC(=O)c1nc(-c2ccccc2)oc1S(=O)(=O)Cc1ccccc1 | 61.1% (inactive)
OCCn1cc(-c2nc(-c3c[nH]c4ncccc34)cs2)c2cc(F)ccc21 | 65.5% (inactive)
O=[N+]([O-])c1cccc(-c2nc3cc4nc5ccccc5[nH]c4cc3n2)c1 | 99.8% (inactive)
CN(C)c1ccc(C(=O)OCCCCCCl)cc1 | 102% (inactive)
CC(C)COc1nc2c(c(=O)n(C)c(=O)n2C)n1C | 105% (inactive)
Nc1nc(-c2ccc(Cl)cc2)nc2c1sc(=S)n2-c1ccccc1 | 29.4% (inactive)
Cc1ccc(NC(=O)c2sc3nc(C)c(Br)c(C)c3c2N)cc1 | 62.1% (inactive)
Cc1cc(N2CCCCC2)cc(C)c1-c1csc(NC(=O)c2ccncc2)n1 | 47.1% (inactive)
CCN1C(=S)N(c2ccccc2)C2C1NN=c1s/c(=C3\C(=O)N(C(C)C)c4ccccc43)c(=O)n12 (stereo not given) | 47.5% (inactive)
O=C(N(c1ccccc1)c1ccccc1)n1cc(I)c2nc(Cl)nc(Cl)c21 | 31.1% (inactive)
